# Experimental data as given in PubChem BioAssay (Tox21).
# Records with an inconclusive call do not appear. Entries that show only a call come without a potency. Values without a mark were called inactive. The source made the active and inactive calls. Calls come from the whole dose curve; as a rule, active = well fitted curve in the direction sought with a large enough effect in the repeat runs; inconclusive = weak or mixed curves; inactive = no such curve, though single readings can be large; an effect the other way counts as inactive or inconclusive.
# Assays:
# [1] = target: Cytochrome P450 2C9 (Homo sapiens) (UniProt P11712); experiment: Cytochrome P450 Family 2 Subfamily C Member 9 (CYP2C9) small molecule antagonists: luciferase reporter qHTS assay (AID 1671198); for activity change, negative = inhibition: series mostly up to about 120 µM
# Procedure, shortened: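 CYP2C9 activity was measured with a P450-Glo proluciferin substrate. Enzyme–substrate mix was held with compound for 10 min at room temperature, then NADPH regeneration solution was added for 1 h at 37C. Luciferin product was read as luminescence.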
# [2] = target: Voltage-gated inwardly rectifying potassium channel KCNH2 (Homo sapiens) (UniProt Q12809); experiment: Human Ether-a-go-go-Related Gene (hERG) channel small molecule antagonists: fluorescence cell-based qHTS assay (AID 1671200);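 for activity change, negative = inhibition: hERG-expressing U2OS cells given a thallium stimulus after FluxOR II dye loading; series mostly up to about 77 µM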
# Procedure, shortened: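 U2OS cells expressing the channel were plated at 1000 cells/well, incubated overnight at 37 C, then loaded with FluxOR II thallium-sensitive dye for 1 h at room temperature in the dark, with a further 10 min at room temperature before stimulation.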
# [3] = target: Cytochrome P450 3A4 (Homo sapiens) (UniProt P08684); experiment: Cytochrome P450 Family 3 Subfamily A Member 4 (CYP3A4) small molecule antagonists: luciferase reporter qHTS assay (AID 1671201); for activity change, negative = inhibition: series mostly up to about 120 µM
# Procedure, shortened: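 P450-Glo CYP3A4 system with proluciferin substrate; compounds preincubated 10 min RT with enzyme-substrate mix, then NADPH regeneration added for 1 h RT. Detection reagent 20 min, luminescence read as relative luminescence units.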
# [4] = target: Cytochrome P450 1A2 (Homo sapiens) (UniProt P05177); experiment: Cytochrome P450 Family 1 Subfamily A Member 2 (CYP1A2) small molecule antagonists: luciferase reporter qHTS assay (AID 1671199); for activity change, negative = inhibition: series mostly up to about 120 µM
# Procedure, shortened: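 Read-out is luminescence from luciferin detection reagent (20 min) proportional to CYP1A2 activity; compounds in DMSO preincubated 10 min with enzyme and proluciferin substrate, then NADPH regeneration solution, 1 h, room temperature.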
# Note: nearly all actives have a fitted effect of over 50% in size.
# Potency is the fitted concentration of half-maximal effect.
# Voltage-gated inwardly rectifying potassium channel KCNH2 (Homo sapiens), sequence (Q12809 whole entry, looked up): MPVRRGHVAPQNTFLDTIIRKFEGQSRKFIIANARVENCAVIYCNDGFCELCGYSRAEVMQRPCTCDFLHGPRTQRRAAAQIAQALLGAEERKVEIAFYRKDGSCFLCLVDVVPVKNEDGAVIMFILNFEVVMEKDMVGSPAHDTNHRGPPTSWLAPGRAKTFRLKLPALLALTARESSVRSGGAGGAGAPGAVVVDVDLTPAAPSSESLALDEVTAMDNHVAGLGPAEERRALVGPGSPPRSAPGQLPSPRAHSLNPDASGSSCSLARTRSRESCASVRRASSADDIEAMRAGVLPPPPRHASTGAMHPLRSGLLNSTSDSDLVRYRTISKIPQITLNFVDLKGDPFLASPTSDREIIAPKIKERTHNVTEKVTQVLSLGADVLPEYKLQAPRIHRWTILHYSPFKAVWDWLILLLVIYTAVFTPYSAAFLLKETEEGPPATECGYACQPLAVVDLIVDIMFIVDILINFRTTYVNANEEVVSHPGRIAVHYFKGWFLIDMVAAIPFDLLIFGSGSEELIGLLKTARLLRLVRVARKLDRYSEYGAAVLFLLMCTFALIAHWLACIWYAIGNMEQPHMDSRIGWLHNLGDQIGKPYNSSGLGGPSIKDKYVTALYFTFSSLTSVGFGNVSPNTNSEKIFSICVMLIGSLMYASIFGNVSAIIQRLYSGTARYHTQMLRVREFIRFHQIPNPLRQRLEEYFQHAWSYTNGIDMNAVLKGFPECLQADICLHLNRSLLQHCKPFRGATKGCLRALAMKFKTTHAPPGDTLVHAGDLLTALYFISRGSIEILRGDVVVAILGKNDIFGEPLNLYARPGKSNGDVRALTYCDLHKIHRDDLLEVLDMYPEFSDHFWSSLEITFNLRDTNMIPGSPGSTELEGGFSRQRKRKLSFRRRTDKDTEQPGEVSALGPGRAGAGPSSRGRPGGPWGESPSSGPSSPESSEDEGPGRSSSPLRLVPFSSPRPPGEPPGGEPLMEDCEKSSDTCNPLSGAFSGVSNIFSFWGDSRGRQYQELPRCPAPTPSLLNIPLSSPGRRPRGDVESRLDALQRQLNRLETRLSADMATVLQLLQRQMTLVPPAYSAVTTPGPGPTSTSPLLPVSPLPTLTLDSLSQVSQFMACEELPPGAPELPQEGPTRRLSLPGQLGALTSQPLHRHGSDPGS
# Cytochrome P450 2C9 (Homo sapiens), sequence (P11712 whole entry, looked up): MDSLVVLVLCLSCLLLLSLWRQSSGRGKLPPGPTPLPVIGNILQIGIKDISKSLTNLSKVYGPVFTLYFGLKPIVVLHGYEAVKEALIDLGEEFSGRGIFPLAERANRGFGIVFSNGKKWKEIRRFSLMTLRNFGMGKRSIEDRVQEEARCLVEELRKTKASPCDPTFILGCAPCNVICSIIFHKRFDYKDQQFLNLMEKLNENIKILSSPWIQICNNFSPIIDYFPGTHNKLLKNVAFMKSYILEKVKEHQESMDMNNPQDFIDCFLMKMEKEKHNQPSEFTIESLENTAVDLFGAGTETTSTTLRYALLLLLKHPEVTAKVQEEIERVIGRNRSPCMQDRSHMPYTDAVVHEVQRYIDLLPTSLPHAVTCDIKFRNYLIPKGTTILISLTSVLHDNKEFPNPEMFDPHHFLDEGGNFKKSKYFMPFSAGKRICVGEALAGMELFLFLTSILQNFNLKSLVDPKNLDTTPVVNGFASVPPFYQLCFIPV
# Cytochrome P450 3A4 (Homo sapiens), sequence (P08684 whole entry, looked up): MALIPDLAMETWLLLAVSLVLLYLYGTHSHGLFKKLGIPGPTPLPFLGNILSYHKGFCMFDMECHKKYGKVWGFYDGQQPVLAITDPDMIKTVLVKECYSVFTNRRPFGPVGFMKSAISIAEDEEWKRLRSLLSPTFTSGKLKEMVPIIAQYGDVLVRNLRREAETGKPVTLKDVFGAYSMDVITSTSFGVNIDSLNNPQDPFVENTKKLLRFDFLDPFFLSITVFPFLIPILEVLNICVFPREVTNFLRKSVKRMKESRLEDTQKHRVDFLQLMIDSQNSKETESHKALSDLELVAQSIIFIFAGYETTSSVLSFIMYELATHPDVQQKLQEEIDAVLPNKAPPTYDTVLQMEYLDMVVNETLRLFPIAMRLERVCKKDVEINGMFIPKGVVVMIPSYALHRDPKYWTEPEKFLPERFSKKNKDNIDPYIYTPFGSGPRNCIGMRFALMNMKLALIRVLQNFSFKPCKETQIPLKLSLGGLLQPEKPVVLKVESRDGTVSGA
# Cytochrome P450 1A2 (Homo sapiens), sequence (P05177 whole entry, looked up): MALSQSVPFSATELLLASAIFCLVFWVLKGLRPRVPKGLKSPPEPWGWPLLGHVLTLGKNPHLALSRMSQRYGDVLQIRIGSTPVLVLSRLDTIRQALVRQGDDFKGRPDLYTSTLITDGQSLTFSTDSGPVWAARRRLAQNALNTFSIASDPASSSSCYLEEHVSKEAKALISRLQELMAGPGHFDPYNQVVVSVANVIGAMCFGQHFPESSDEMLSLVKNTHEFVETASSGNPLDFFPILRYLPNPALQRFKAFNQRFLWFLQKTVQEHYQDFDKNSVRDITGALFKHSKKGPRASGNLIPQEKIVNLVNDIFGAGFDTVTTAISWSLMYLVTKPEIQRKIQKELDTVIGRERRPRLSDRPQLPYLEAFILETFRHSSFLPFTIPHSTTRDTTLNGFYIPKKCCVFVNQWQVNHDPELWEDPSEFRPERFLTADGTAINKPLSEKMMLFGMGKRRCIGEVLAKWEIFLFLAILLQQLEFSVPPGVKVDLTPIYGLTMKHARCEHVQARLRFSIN
smiles,measurement,setting,value
C=CCCCCCCCCC(=O)OCC,Potency,[1],inactive
same,Potency,[2],inactive
same,Potency,[3],inactive
C[C@H]1[C@H](NC(=O)/C(=N/OC(C)(C)C(=O)O)c2csc(N)n2)C(=O)N1S(=O)(=O)O (stereo in doubt),Potency,[1],inactive
same,Potency,[2],inactive
same,Potency,[3],inactive
COc1ccnc(CS(=O)c2nc3cc(OC(F)F)ccc3[nH]2)c1OC (stereo not given),Potency,[4],35.8 µM (active)
CCCCc1nc(Cl)c(CO)n1Cc1ccc(-c2ccccc2-c2nn[nH]n2)cc1,Potency,[4],inactive
same,Potency,[2],inactive
C=CN1CCCCCC1=O,Potency,[1],inactive
same,Potency,[2],inactive
same,Potency,[3],inactive
Clc1cc(Cl)c(Cl)nc1Cl,Potency,[1],inactive
same,Potency,[2],inactive
same,Potency,[3],inactive
C=CC(C)(CCC=C(C)C)OC(=O)CC (stereo not given),Potency,[1],31.7 µM (active)
same,Potency,[2],inactive
same,Potency,[3],28.3 µM (active)
CN(C)CCCN(C)CCCN(C)C,Potency,[1],inactive
same,Potency,[2],inactive
same,Potency,[3],inactive
CCCCCCC1CCC(=O)O1 (stereo not given),Potency,[2],inactive
same,Potency,[3],inactive
CCN(CC#N)c1cccc(C)c1,Potency,[4],28.3 µM (active)
same,Potency,[2],inactive
same,Potency,[3],inactive
CN(C)CCCCCCN(C)C,Potency,[2],inactive
CCCCCCCC1CCCC1=O (stereo not given),Potency,[4],inactive
same,Potency,[2],inactive
same,Potency,[3],inactive
CC(C)(C)C(=O)Oc1ccc(S(=O)(=O)Nc2ccccc2C(=O)NCC(=O)O)cc1,Potency,[4],inactive
same,Potency,[2],inactive
same,Potency,[3],inactive
CC(C)C[C@@H](N)C(=O)O,"activity change, negative = inhibition",[2],1.04% [at 15.8 µM]
CCCCCC(=O)OCCc1ccccc1,Potency,[2],inactive
same,Potency,[3],inactive
COc1cc(C)nc(-n2nc(C)cc2OC)n1,Potency,[2],inactive
O=S(=O)(O)c1cccc2ccccc12,Potency,[2],inactive
same,Potency,[3],inactive
CC(=O)NC(=O)c1ccccc1O,Potency,[2],inactive
Cc1ccc(C(=O)c2ccc(CC(=O)O)n2C)cc1,Potency,[4],inactive
same,Potency,[2],inactive
same,Potency,[3],inactive
CCCOC(=O)CC,Potency,[4],35.5 µM (active)
same,Potency,[2],inactive
same,Potency,[3],inactive
Cc1c(N)c(=O)n(-c2ccccc2)n1C,Potency,[2],inactive
NCCCC(N)(C(=O)O)C(F)F (stereo not given),Potency,[2],inactive
CCOc1ccccc1OCC,Potency,[2],inactive
N[C@@H](CCC(=O)O)C(=O)O,Potency,[4],39.9 µM (active)
same,Potency,[2],inactive
same,Potency,[3],inactive
CCOC(=O)OC(C)OC1=C(C(=O)Nc2ccccn2)N(C)S(=O)(=O)c2ccccc21 (stereo not given),Potency,[4],inactive
same,Potency,[2],inactive
same,Potency,[3],inactive
CC(C(=O)O)c1cccc(Oc2ccccc2)c1 (stereo not given),Potency,[4],inactive
same,Potency,[2],inactive
same,Potency,[3],inactive
CNCC(O)c1ccc(O)c(O)c1 (stereo not given),Potency,[2],inactive
CO/N=C(\C(=O)N[C@@H]1C(=O)N2C(C(=O)O)=C(CSc3nc(=O)c(O)nn3C)CS[C@H]12)c1csc(N)n1,Potency,[4],inactive
same,Potency,[2],inactive
same,Potency,[3],inactive
CCN1CCOCC1,Potency,[4],39.2 µM (active)
same,Potency,[2],inactive
same,Potency,[3],inactive
CC[N+](C)(CC)CCOC(=O)C1c2ccccc2Oc2ccccc21,Potency,[2],inactive
same,Potency,[3],inactive
CC1=C(C/C=C(\C)CCC[C@H](C)CCC[C@H](C)CCCC(C)C)C(=O)c2ccccc2C1=O,Potency,[2],inactive
same,Potency,[3],inactive
Nc1ccccn1,Potency,[2],inactive
c1coc(CNc2ncnc3nc[nH]c23)c1,Potency,[2],inactive
Cc1ncc([C@@H](CCCCCCc2ccc3c(n2)NCCC3)CC(=O)O)cn1,Potency,[4],inactive
same,Potency,[2],inactive
same,Potency,[3],inactive
CCOc1ccc2nc(S(N)(=O)=O)sc2c1,Potency,[4],4.07 µM (active)
same,Potency,[2],inactive
same,Potency,[3],inactive
CN1CCC(=C2c3ccccc3CCc3cccnc32)CC1,Potency,[2],inactive
CCOC(=O)C(=O)CCCCCCl,Potency,[2],inactive
same,Potency,[3],inactive
CC(C)NNC(=O)c1ccncc1,Potency,[4],inactive
same,Potency,[2],inactive
same,Potency,[3],inactive
NO,Potency,[2],inactive
CCCCOCCOC(=O)COc1cc(Cl)c(Cl)cc1Cl,Potency,[4],39.9 µM (active)
same,Potency,[2],24.5 µM (active)
same,Potency,[3],inactive
CCN[C@@H]1C[C@H](N)[C@@H](OC2OC(CN)=CCC2N)[C@H](O)[C@H]1O[C@H]1OC[C@](C)(O)[C@H](NC)[C@H]1O (stereo not given in full),"activity change, negative = inhibition",[2],-0.868% [at 0.29 µM]
COC(=O)C1=C(C)NC(C)=C(C(=O)OC(C)C)C1c1cccc2nonc12 (stereo not given),Potency,[2],inactive
O=C1NC(=O)C2CC=CCC12 (stereo not given),Potency,[2],inactive
C1CCC2=NCCCN2CC1,Potency,[2],inactive
CCCCN1C=CN(C)C1,"activity change, negative = inhibition",[2],-0.505% [at 15.8 µM]
c1ccc(Cc2ccccc2)cc1,Potency,[4],35.6 µM (active)
same,Potency,[2],inactive
same,Potency,[3],inactive
